For assay [1], the system named is Wnt5a (protein binding on small-molecule microarray). Description: small molecules binding Wnt5a protein – biophysical, small-molecule microarray, 635/667 nm fluorescence, primary screen (AID 1142).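 Note: fluorescence read at 667 nm with signal to noise per printed feature.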 The conditions noted are these: 635 nm fluorescence, higher = more signal.
Assay [2] can be described thus: ATP-based viability of Huh7 replicon cells – cell-based, CellTiter-Glo luminescence, basal, 48 h, cytotoxicity control for HCV replication inhibitor project, primary screen (AID 1143).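 Note: Huh7 hepatoma cells carrying a hepatitis C replication reporter with no stimulus; test concentration not given here.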 The following applies: higher = more signal, called active from +8 up or from −8 down. For orientation: A replicon is a self-replicating genome or part of one, used to study replication in cells.

A short description of assay [3]: Pseudomonas biofilm growth suppression – PAO1 strain, BacTiter-Glo luminescence, LB-PBS, primary screen (AID 1144). The conditions noted are these: P. aeruginosa PAO1 biofilm, 12 h, higher = more signal.
Assay [4] can be described thus: basal CRE-LacZ reporter activity in PC12 – cell-based, unstimulated, primary screen (AID 1145). The conditions noted are these: no forskolin, luminescence, 4.5 h, higher = more signal, called active from +8 up or from −8 down.
Assay [5] in a line: forskolin-driven CRE-LacZ activity in PC12 – cell-based, CRE-LacZ reporter, forskolin-stimulated, primary screen (AID 1146).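 Note: PC12 cells with 6xCRE LacZ reporter stimulated by forskolin 10 µM; beta-galactosidase reporter signal reflecting CREB driven transcription.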 The conditions noted are these: luminescence, 4.5 h, higher = more signal, called active from +8 up or from −8 down.
Assay [6] concerns the target Streptavidin (Streptomyces avidinii) (UniProt P22629). The experiment in a line: compounds binding control protein streptavidin – biophysical, small-molecule microarray, 635/667 nm fluorescence, artefact control for SMM compound annotation, primary screen (AID 1147).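 Note: signal reflects streptavidin binding to arrayed compounds as a control protein.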 The conditions noted are these: higher = more signal.
Assay [7] can be described thus: probe aInhba binding on compound microarray – biochemical, small-molecule microarray, 635/667 nm fluorescence, primary screen (AID 1148).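 Note: score merges 667nm spot fluorescence with signal-to-noise for antibody binding to printed compounds.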 The following applies: higher = more signal.
Assay [8] addresses Torsin-1A (Homo sapiens) (UniProt O14656). Description: TOR1A wild-type binding on microarray – cell lysate, small-molecule microarray, lysate, 635/667 nm, primary screen (AID 1149). The following applies: COS7 hTOR1A-WT lysate, 635 nm fluorescence, higher = more signal.
Assay [9] shares this target. The experiment in a line: torsin A mutant lysate binding on microarrays – cell lysate, small-molecule microarray, COS7 lysate, 635/667 nm fluorescence, primary screen (AID 1150).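 Note: score pools 667 nm emission and signal to noise measuring lysate protein binding.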 The conditions noted are these: COS7 hTOR1A mutant lysate, 635 nm fluorescence, higher = more signal.
Assay [10] concerns Sonic hedgehog protein (Shh). The experiment in a line: Sonic hedgehog microarray binding compounds – biochemical, small-molecule microarray, 635/667 nm fluorescence, primary screen (AID 1151).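 Note: Shh protein binding to compounds spotted on small-molecule microarray slides; score combines spot fluorescence intensity with signal-to-noise across triplicate slides.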 The conditions noted are these: 635 nm fluorescence, higher = more signal.
The nature of assay [11]: optical density shifts of acrAB sulA E. coli – strain DRC41, OD650, 48 h, E. coli filamentation inducer project, primary screen (AID 1152).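 Note: E. coli MC1000 strain DRC41 lacking acrAB efflux pump and sulA.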 The conditions noted are these: higher = more signal, called active from +8 up or from −8 down.
Assay [12] in a line: probe aLefty1 binding on compound microarray – biochemical, small-molecule microarray, 635/667 nm fluorescence, primary screen (AID 1153).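 Note: score merges spot fluorescence with signal-to-noise ratio from the scanned slide images.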 The conditions noted are these: higher = more signal.
Assay [13] can be described thus: plasmodial surface anion channel blockers, osmotic lysis – cell-based, P. falciparum Indochina, OD700, 1 h, primary screen (AID 1154). The following applies: P. falciparum Indochina infected RBC osmotic lysis, higher = more signal, called active from +8 up or from −8 down.
A short description of assay [14]: plasmodial surface anion channel blockers, osmotic lysis – cell-based, P. falciparum Indochina, OD700, 2 h, primary screen (AID 1155).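 Note: lysis reports solute entry through the parasite surface anion channel PSAC.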 The conditions noted are these: P. falciparum Indochina infected erythrocytes, higher = more signal, called active from +8 up or from −8 down.
Assay [15] is described as follows: changes in parasitized red cell lysis, either direction – P. falciparum Indochina, OD700, 3 h, PSAC antagonist project, primary screen (AID 1156). The following applies: P. falciparum-infected erythrocytes, osmotic lysis, higher = more signal, called active from +8 up or from −8 down.
Assay [16] can be described thus: plasmodial surface anion channel blockers, osmotic lysis – cell-based, P. falciparum Indochina, OD700, 18 h, primary screen (AID 1157). The following applies: P. falciparum Indochina infected erythrocytes, osmotic lysis OD700, 18 h; higher = more signal, called active from +8 up or from −8 down.
Assay [17] can be described thus: S6 kinase pathway phospho-S6 level changes – cell-based, A549, cytoblot, luminescence, serum-stimulated, primary screen (AID 1158).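 Note: serum-stimulated A549 lung adenocarcinoma cells; signal is phosphorylated S6 detected by cytoblot immunostaining with HRP secondary.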 The following applies: 5 h, higher = more signal.
Assay [18] has as its target NADPH oxidase 2 (Homo sapiens) (UniProt P04839). Description: compounds shifting NOX2 Amplex Red fluorescence – cell-based, HEK293-NOX2, PMA-stimulated, NOX inhibitor project, primary screen (AID 1159). Note: test concentration not given here. The conditions noted are these: 45 min, higher = more signal, called active from +8 up or from −8 down.
The target of assay [19] is NADPH oxidase 4 (Homo sapiens) (UniProt Q9NPH5). The experiment in a line: compounds shifting NOX4 Amplex Red fluorescence – cell-based, HEK293-NOX4, tetracycline-induced, NOX inhibitor project, primary screen (AID 1160). The following applies: HEK293-NOX4, Amplex Red H2O2 fluorescence, 45 min; higher = more signal, called active from +8 up or from −8 down.
Assay [20] addresses NADPH oxidase 5 (Homo sapiens) (UniProt Q96PH1). Description: compounds shifting NOX5 Amplex Red fluorescence – cell-based, HEK293-NOX5, NOX inhibitor project, primary screen (AID 1161). The conditions noted are these: HEK293-NOX5, ionomycin, 45 min, higher = more signal.

Active and inactive are the calls of the source. Unless noted, the rule behind the calls is not given here.

Chain of Torsin-1A (Homo sapiens) (O14656 whole entry, looked up): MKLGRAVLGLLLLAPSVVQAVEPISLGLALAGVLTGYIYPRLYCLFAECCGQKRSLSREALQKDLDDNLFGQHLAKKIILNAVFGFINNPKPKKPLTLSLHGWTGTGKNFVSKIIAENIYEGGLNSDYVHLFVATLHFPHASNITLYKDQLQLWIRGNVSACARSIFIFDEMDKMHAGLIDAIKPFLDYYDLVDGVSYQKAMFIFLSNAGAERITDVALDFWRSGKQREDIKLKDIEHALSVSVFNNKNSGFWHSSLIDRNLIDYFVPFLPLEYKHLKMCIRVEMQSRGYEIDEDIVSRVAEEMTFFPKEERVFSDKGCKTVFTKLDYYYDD
Chain of NADPH oxidase 4 (Homo sapiens) (Q9NPH5 whole entry, looked up): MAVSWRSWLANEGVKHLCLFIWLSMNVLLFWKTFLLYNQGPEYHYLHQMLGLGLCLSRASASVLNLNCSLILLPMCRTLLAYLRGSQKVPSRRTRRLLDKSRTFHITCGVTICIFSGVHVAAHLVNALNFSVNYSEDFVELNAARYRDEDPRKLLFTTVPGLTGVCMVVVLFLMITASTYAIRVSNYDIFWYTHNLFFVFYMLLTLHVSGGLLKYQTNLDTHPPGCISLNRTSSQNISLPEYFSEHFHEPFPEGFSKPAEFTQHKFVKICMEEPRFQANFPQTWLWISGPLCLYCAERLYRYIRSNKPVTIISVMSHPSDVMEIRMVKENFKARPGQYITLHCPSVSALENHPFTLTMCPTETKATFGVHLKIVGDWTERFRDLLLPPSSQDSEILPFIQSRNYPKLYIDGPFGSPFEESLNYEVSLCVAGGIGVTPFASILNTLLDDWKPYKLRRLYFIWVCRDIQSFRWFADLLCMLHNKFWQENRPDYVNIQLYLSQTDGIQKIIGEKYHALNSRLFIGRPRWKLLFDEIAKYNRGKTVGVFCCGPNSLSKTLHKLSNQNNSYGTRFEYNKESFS
Chain of Streptavidin (Streptomyces avidinii) (P22629 whole entry, looked up): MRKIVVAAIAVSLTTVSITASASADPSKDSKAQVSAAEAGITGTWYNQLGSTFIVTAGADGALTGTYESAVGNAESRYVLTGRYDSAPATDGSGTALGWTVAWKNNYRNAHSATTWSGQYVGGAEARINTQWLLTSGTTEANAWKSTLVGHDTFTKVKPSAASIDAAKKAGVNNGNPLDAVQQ
Chain of NADPH oxidase 2 (Homo sapiens) (P04839 whole entry, looked up): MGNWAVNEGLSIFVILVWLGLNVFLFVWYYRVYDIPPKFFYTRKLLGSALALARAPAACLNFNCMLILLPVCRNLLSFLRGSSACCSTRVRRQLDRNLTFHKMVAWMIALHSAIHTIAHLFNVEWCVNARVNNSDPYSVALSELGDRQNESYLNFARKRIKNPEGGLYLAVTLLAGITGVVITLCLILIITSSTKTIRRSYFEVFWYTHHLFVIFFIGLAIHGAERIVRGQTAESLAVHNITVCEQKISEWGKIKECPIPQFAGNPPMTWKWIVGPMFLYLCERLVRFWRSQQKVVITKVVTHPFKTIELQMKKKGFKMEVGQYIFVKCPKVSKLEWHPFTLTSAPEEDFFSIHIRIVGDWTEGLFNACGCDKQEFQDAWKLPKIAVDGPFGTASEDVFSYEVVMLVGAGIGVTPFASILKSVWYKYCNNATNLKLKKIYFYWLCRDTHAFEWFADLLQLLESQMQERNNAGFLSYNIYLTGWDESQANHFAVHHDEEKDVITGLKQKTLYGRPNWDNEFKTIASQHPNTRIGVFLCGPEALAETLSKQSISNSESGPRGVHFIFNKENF
Chain of NADPH oxidase 5 (Homo sapiens) (Q96PH1 whole entry, looked up): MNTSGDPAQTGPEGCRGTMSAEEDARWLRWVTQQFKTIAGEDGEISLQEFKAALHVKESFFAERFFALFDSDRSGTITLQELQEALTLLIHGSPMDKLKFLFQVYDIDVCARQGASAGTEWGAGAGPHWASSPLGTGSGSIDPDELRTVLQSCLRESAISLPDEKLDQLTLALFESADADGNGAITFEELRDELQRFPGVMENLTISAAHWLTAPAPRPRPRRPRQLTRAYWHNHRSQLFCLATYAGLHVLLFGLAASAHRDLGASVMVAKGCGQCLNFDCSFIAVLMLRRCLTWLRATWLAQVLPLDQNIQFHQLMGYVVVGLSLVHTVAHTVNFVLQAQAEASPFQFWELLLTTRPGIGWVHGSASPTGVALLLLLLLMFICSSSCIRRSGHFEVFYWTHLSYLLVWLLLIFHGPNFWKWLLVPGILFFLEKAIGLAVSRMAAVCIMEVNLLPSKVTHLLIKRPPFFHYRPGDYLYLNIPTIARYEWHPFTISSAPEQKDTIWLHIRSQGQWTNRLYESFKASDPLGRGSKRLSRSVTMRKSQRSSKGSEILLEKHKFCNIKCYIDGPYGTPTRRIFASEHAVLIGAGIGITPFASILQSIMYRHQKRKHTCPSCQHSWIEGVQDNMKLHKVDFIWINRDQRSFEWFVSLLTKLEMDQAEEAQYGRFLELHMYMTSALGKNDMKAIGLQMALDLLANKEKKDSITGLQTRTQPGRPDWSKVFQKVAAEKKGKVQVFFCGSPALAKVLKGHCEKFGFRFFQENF

`C=CCOC(=O)[C@H]1[C@@H]2C(=O)O[C@@H](c3ccccc3)[C@@H](c3ccccc3)N2[C@@H](c2ccc(OCCOC(=O)[C@H]3C[C@H]4C(=O)NCC(=O)N4[C@H]3c3cccc(OCCO)c3)cc2)[C@]12C(=O)Nc1ccc(I)cc12`: the composite z-score in assay [1] stood at 0.984; in assay [6], 0.0708; in assay [7], 0.434; with Torsin-1A (Homo sapiens) [8] it was 0.418; in the assay with Torsin-1A (Homo sapiens) [9], 0.83; in assay [10], 1.94. The molecule also registered a composite z-score in assay [12] of 1.31. The z-score in assay [2] is -0.469 (inactive); in [3], -0.282 (inactive); in [4], 0.423 (inactive); in assay [5] it was -0.142 (inactive); in assay [11], 0.0133 (inactive); in assay [13], 5.17 (inactive). Besides, the z-score in assay [14] was 2.48 (inactive); in [15], 0.939 (inactive); in assay [16] it was 1.58 (inactive); in assay [17], 0.58; in [18], 1.71 (inactive); in assay [19] it was 0.956 (inactive). The z-score in assay [20] amounted to 1.4.

Consider `[N-]=[N+]=Nc1ccccc1C[C@]1(C(N)=O)COC(c2ccc(OCCCO)cc2)=N1`, for which the composite z-score in [1] is 0.131; in assay [6], 0.559; in assay [7], 0.285; in the assay with Torsin-1A (Homo sapiens) [8], 0.517; with Torsin-1A (Homo sapiens) [9], 1.21; in assay [10] it was -0.567. In assay [12], this molecule gave a composite z-score of 0.146. For the same molecule, the z-score in [2] is -3.62 (inactive); in [3], -1.16 (inactive); in assay [4], 1.33 (inactive); in assay [5], -1.31 (inactive); in [11] it was -0.142 (inactive); in [13], 24.7 (active). The z-score was 9.16 (active) in assay [14]; 1.56 (inactive) in assay [15]; 0.0294 (inactive) in [16]; 1.84 in [17]; -2.14 (inactive) in [18]; -1.48 (inactive) in assay [19]. Moreover, the z-score in assay [20] is -2.48.

With `COc1ccc(C#Cc2ccc3c(c2)[C@]2(C(=O)N3)[C@H](c3ccccc3OCCO)N3[C@H](c4ccccc4)[C@H](c4ccccc4)OC(=O)[C@H]3[C@@H]2C(=O)NC[C@H](O)c2ccccc2)cc1`, the composite z-score was 0.537 in assay [1]; 0.448 in [6]; -0.0259 in assay [7]; 0.138 with Torsin-1A (Homo sapiens) [8]; 0.701 with Torsin-1A (Homo sapiens) [9]; 1.72 in assay [10]. In [12], this molecule had a composite z-score of 0.0147. Further, the z-score is -5.57 (inactive) in assay [2]; -0.627 (inactive) in assay [3]; 0.0921 (inactive) in assay [4]; -0.54 (inactive) in [5]; 1.21 (inactive) in [11]; 1.71 (inactive) in assay [13]. The z-score in assay [14] is 1.71 (inactive); in assay [15], 0.0857 (inactive); in assay [16] it was 1.2 (inactive); in assay [17], 0.138; in [18] it was 1.78 (inactive); in [19], 0.243 (inactive). For the same molecule, the z-score in assay [20] stood at 1.32.

Regarding `Cc1ccc(S[C@]2(C(=O)NCc3ccccc3)CC(=O)N(Cc3ccccc3C(F)(F)F)[C@@H]2c2ccc(CO)cc2I)cc1`, the composite z-score in assay [1] was -0.264; in assay [6], -0.464; in assay [7] it was 0.144; in the assay with Torsin-1A (Homo sapiens) [8], -0.545; with Torsin-1A (Homo sapiens) [9], -0.45; in [10] it was -0.26. The same molecule gave a composite z-score in [12] of 0.056. Further, the z-score is -1.5 (inactive) in assay [2]; 1.59 (inactive) in assay [3]; 1.06 (inactive) in assay [4]; 2.24 (inactive) in assay [5]; 0.852 (inactive) in assay [11]; 5.8 (inactive) in assay [13]. The z-score in assay [14] was 0.943 (inactive); in assay [15], 0.836 (inactive); in assay [16], 0.279 (inactive); in assay [17] it was 0.316; in assay [18], 0.708 (inactive); in assay [19] it was -1.5 (inactive). In addition, the z-score in [20] amounted to 1.11.

These data come from PubChem BioAssay.
